High-throughput results as filed in PubChem BioAssay.
In the library only some 5.4% were active in any assay of this set; here they are far more common.
CtBP-E1A inh: blocks the CtBP interaction with E1A | activity change, % (concentration not given with the values) | AID 651724 | hit rate 0.49% among 340,000 | AlphaScreen GST-E1A/His-CtBP binding, 1536-well; active compounds read low; in the data active means activity change below about -65%; inconclusive means mostly about -30% to -63%; further: on the % scale 0 is the no-effect control and ±100 the full control effect
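Steps: dispense buffer (Tris pH 8.0, NaCl 300 mM, TCEP 1 mM, BSA, Tween 20); add 5X protein mix (GST-E1A, His-CtBP, 125 nM each); pin 23 nL compound; 2 h at 37 °C, dark; add 5X beads (50 ug/mL); 1 h; read.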
Gal4-VP16 FLuc: inhibits Gal4-VP16 luciferase reporter, ROR gamma counter-screen. Drosophila S2 Gal4-VP16 UAS-luciferase, luminescence, 20 h. Potency, µM (highest dose often 53.6 µM), for the others: at the highest dose activity, negative = inhibition, actives largely listed as inhibitors. hit rate 3.5% among 310,000. AID 2546;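 further: Gal4-VP16 expression switched on by copper sulfate through the metallothionein promoter; potency means the concentration at half of the fitted maximal effect; on the % scale 0 is the no-effect control and ±100 the full control effect; nearly all actives have a fitted effect of over 50% in size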
p53 reactivator: restores transcriptional activity of mutant p53; hit rate 0.063% among 320,000; H1299 p53-A138V BP100-luciferase reporter, luminescence, 24 h; Potency, µM (top dose mostly 92.2 µM), for inactives: at the highest dose activity change, positive = activation, most hits filed as activators; AID 504706; further: potency means the concentration at half of the fitted maximal effect; % of control where 0% means no effect; nearly all actives have a fitted effect of over 45% in size
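p53-null H1299 cells stably carrying temperature-sensitive p53-A138V and a BP100-luciferase reporter were pinned with compounds (4-point, 1:5 series) and held 24 hrs at 37 deg C. Luminescence was read 10 min after detection reagent.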
RORgamma inh: blocks mouse ROR gamma transcriptional activity | Potency, µM (series often up to 53.6 µM), without a hit: at the top dose activity change, negative = inhibition, most hits filed as inhibitors | hit rate 5.4% among 310,000 | AID 2551 | Drosophila S2 Gal4-RORgamma UAS-luciferase reporter, 20 h; further: potency means the concentration at half of the fitted maximal effect; on the % scale 0 is the no-effect control and ±100 the full control effect; nearly all actives have a fitted effect of over 60% in size
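A Gal4/UAS one-hybrid system in insect cells: metallothionein-promoter Gal4–ROR gamma fusion plus Photinus luciferase reporter. Copper sulfate 700 uM final, 20 hr ambient incubation, luminescent detection after 10 min with reagent.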
Six1-Eya2 blk: blocks human Six1 binding to Eya2; AlphaScreen GST-Six1/His-Eya2 binding, biochemical; active compounds read low; activity change, % (no concentration beside the values); hit rate 0.56% among 360,000; AID 651725; in the data active means activity change below about -65%; inconclusive means mostly about -30% to -63%; further: on the % scale 0 is the no-effect control and ±100 the full control effect
Target sequence (O00167 whole entry, looked up): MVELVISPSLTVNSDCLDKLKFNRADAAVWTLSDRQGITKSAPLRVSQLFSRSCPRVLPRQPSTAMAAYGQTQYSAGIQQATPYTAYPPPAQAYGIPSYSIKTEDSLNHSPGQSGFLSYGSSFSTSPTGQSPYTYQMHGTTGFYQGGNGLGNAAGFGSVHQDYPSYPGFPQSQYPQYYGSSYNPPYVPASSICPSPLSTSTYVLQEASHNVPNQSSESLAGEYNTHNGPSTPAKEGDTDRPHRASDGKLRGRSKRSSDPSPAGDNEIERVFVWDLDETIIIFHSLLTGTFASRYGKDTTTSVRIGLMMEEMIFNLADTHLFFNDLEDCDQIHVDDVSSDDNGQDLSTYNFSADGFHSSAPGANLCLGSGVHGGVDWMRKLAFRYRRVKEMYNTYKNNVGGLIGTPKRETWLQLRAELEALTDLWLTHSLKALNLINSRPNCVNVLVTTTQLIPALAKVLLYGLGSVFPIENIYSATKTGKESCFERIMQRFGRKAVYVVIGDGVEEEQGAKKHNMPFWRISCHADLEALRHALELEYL
Target sequence (Q15475 whole entry, looked up): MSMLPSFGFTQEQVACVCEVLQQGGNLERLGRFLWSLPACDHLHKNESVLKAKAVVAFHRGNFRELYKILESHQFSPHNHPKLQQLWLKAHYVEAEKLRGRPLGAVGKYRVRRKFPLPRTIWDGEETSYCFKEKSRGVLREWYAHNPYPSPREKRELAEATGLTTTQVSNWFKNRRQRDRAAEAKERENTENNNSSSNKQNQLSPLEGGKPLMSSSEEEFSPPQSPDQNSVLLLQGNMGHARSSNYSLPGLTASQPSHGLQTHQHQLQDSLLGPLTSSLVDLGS
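Six1/Eya2 binding was read as AlphaScreen signal after compounds were pinned into GST-Six1 plus His-tagged Eya2 (5X stock 250/500 nM) in pH 8.0 Tris/NaCl/TCEP buffer, beads added, then incubated 1 h, 37 C, dark.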
Numbers without * were called inactive; ? = inconclusive; nt = not tested or not shown; ! = not confirmed by another sample; [ ] = dose if it differs, or a comment. Unless noted, the call rests on the fitted dose curve; in most records, active means well fitted curve in the direction sought with a large enough effect; inconclusive means small, poorly fitted or top-dose-only effect, or another doubt; inactive means no such curve, though single readings can be large; an effect the other way counts as inactive or inconclusive.

SMILES	CtBP-E1A inh	Gal4-VP16 FLuc	p53 reactivator	RORgamma inh	Six1-Eya2 blk
Cc1nc(SCCC(=O)O)c2cc(-c3ccccc3)sc2n1	-1.7	0.501µM*	-6.6%	0.891µM*	-16.6
CCCn1cnc2cc(NC(=O)c3cccs3)ccc21	4.8	4.4%	7.1%	30.6%	6.4
NNC(=O)c1sccc1OCc1ccc(Cl)cc1Cl	-17.9	?	-0.4%	-35.8%	-0.4
O=C(NNc1cc(N2CCCC2)nc(N2CCCC2)n1)c1ccc([N+](=O)[O-])cc1	-0.1	3.16µM*	2.9%	1.41µM*	-2.2
COC(=O)Cc1ccc(NC(=S)NCCSc2ccc(Cl)cc2)cc1	-1.3	?	-4.2%	15.8µM*	-13.4
O=C(O)C1CCC(CNS(=O)(=O)c2ccccc2)CC1 (stereo unspecified)	-14.3	1.8%	1.9%	1.6%	13.9
Cc1ccc(-c2nc3ccccn3c2C=O)cc1	nt	-13.1%	7.3%	6.7%	-2.6
CC(C)(C)OC(=O)[C@H](Cc1ccccc1)NC(=O)c1[nH]cnc1C(=O)Nc1cccc(Cl)c1	0.2	3.98µM*	-4.2%	4.47µM*	2.0
CN(C)c1ccc2c(c1)C(=NO)c1ccccc1-2	0.5	nt	nt	nt	-65.8*
CCOC(=O)c1ccc(NC(=O)Cn2ncc(Cl)c(Cl)c2=O)cc1	-19.8	10µM*	-29.5%	?	-29.5
CC(C)C(OC(=O)CCCC(=O)Nc1nccs1)C(=O)NC1CCCCC1 (stereo unspecified)	nt	-1.5%	-2.6%	0.2%	-3.9
CC(c1ccccc1)n1c(-c2ccccc2F)n[nH]c1=S (stereo unspecified)	-4.6	6.31µM*	14.0%	7.08µM*	-0.1
CC(C)(C)c1ccc(-c2cc(C(=O)NNC(=O)Nc3ccccc3)c3ccccc3n2)cc1	-3.6	?	?	1µM*	-4.1
Cc1ccsc1/C=N/Nc1nc2ccccc2[nH]1	-1.8	1.41µM*	?	1.41µM*	-7.6
Cc1cc(N)n2ncc(-c3ccccc3)c2n1	2.4	0.9%	?	9.9%	-22.5
CC1=Nc2ccccc2/C1=C/c1nc(-c2ccc(C)s2)oc1O	nt	?	0.0%	-2.5%	-2.1
CN(NC(=O)c1ccc(Cl)cc1)c1ncc(C(F)(F)F)cc1Cl	9.2	11.1%	0.4%	15.3%	34.1
Cc1ccc(/C=N/NC(=O)c2cccc([N+](=O)[O-])c2)o1	-21.2	?	1.9%	-21.9%[10 µM]	-28.9
CCOC(=O)c1ccc(S(=O)(=O)N2CCN(C(=O)c3ccccn3)CC2)cc1	2.3	nt	4.4%	nt	5.8
Cc1c(Cl)cccc1NC(=S)NCc1cccs1	1.3	7.08µM*	7.8%	4.47µM*	5.0
CSCC[C@H](NC(=O)[C@H](CC(C)C)NC(=O)CNC(=O)[C@@H]1CCCN1C(=O)[C@H](Cc1ccccc1)NC(=O)[C@H](Cc1ccccc1)NC(=O)[C@H](CC(=O)O)NC(=O)[C@H](Cc1cnc[nH]1)NC(=O)[C@H](CCSC)NC(=O)[C@@H](N)CC(=O)O)C(N)=O	nt	-1.2%	nt	5.6%	nt
O=S(=O)(c1ccc(NC(=S)N/N=C/c2ccc(O)c(O)c2)cc1)N1CCOCC1	-27.2	-11.7%	3.6%	-35.3%	-13.1
COc1ccc(-n2nc3c(N4CCC(C(=O)NCC(C)c5ccccc5)CC4)nnc(C)c3c2C)cc1 (stereo unspecified)	-5.2	20µM*	22.9%	-30.5%	-0.5
COc1cc(CNCCc2ccccc2F)ccc1OCc1ccc(Cl)nc1	-3.3	15.4%	0.9%	-16.8%	1.5
Cc1cc(C)cc(-n2cc[nH]c2=S)c1	-12.3	10µM*	-2.3%	7.08µM*	-3.3
SMILES	CtBP-E1A inh	Gal4-VP16 FLuc	p53 reactivator	RORgamma inh	Six1-Eya2 blk
CC(C)CN1CCc2nc(-c3ccccc3)c3c(c2CC1)COC(C)C3 (stereo unspecified)	nt	3.3%[10 µM]	nt	2.0%[10 µM]	nt
COc1ccc(C(=O)NC(=S)Nc2ccccc2[N+](=O)[O-])cc1OC	-6.3	16.8%	9.6%	7.08µM*	-4.6
CCOC(=O)c1c(C)cc(C)n2c1nc1ccccc12	10.0	5.5%	-2.7%	5.62µM*	3.6
CC(NC(=O)Cc1ccc(S(=O)(=O)N2CCOCC2)s1)c1ccc(Br)cc1 (stereo unspecified)	7.3	nt	nt	nt	0.6
Cc1cc(=O)c2ccc3ccccc3c2[nH]1	1.3	-2.4%	-1.9%	-10.7%	-13.7
CC1=NN(C(=O)c2ccc(Cn3cc([N+](=O)[O-])cn3)cc2)C(O)(C(F)(F)F)C1 (stereo unspecified)	1.1	12.6µM*	-6.7%	10µM*	9.3
Cc1cccc(N2CCN(C(=O)C3CCC(CNS(=O)(=O)c4cccs4)CC3)CC2)c1C (stereo unspecified)	-0.9	11.2µM*	1.3%	?	-9.1
COC(=O)c1cccc(-c2ccc(C(c3c(C)[nH][nH]c3=O)c3c(C)[nH][nH]c3=O)o2)c1	-9.4	-15.1%	2.0%	11.2µM*	-3.8
Cc1ccsc1/C=C/C(=O)O	4.6	2.7%	5.6%	-0.8%	2.5
CCCCn1c(-c2csc3c2CCCC3)n[nH]c1=S	-0.1	?	10.3%	3.55µM*	-5.5
O=C(NCC1CCCO1)c1onc(CSc2ccc(F)c(F)c2)c1C(=O)O (stereo unspecified)	6.8	-2.8%	1.9%	-12.1%	4.3
Cc1ccc(-c2csc(NC(=S)NC(=O)c3ccco3)n2)cc1	-9.8	?	7.5%	5.62µM*	-9.5
CCNC(=S)N/N=C/c1cccc(OCc2c(F)cccc2Cl)c1	-18.1	0.708µM*	13.2%	0.708µM*	-5.8
CCCCOc1ccc(-c2c(C(=O)Nc3ccccc3)c(C)[nH]c(=S)c2C#N)cc1	0.0	3.0%	0.3%	-1.8%	2.9
COC(=O)Sc1nnc(-c2ccc(Br)cc2)o1	nt	6.8%	12.0%	17.8µM*	nt
COc1cccc(N/C=C/C(=O)c2ccc(Cl)cc2)c1	31.3	12.6µM*	?	10µM*	8.3
O=[N+]([O-])c1cc(Cl)cc(/C=N/Nc2nc3ccccc3s2)c1O	nt	2.24µM*	3.5%	0.891µM*	-13.9
COc1cccc(-c2csc(N3CCN(C(=S)Nc4ccccc4Cl)CC3)n2)c1	-3.6	?	5.4%	11.2µM*	-21.7
CC(C)(C)c1ccc(OCCNC(=O)c2ncn[nH]2)cc1	-65.9*	-8.4%	-0.2%	?	-66.9*
Cc1oc(-c2cccc(Cl)c2)nc1CS(=O)(=O)CC(=O)NCc1ccco1	-1.8	-10.2%	-10.4%	14.5%	0.6
CC(C)(C)c1ccccc1OCCCCCn1ccnc1	-11.1	?	13.1%	17.8µM*	-15.1
O=C(CCCCCCCCCCCCC1CCCC1)Nc1ccc(S(=O)(=O)c2ccc(NC(=O)CCCCCCCCCCCCC3CCCC3)cc2)cc1	nt	5.5%	nt	2.0%	nt
COc1cc(/C=N/n2cnnc2)ccc1OCCOc1ccccc1	-4.8	-4.3%	7.3%	9.5%	7.7
O=C(CCCC(=O)N1CCN(c2ccccc2F)CC1)N1CCN(c2ccccc2F)CC1	5.9	-4.3%	-12.0%	3.2%	8.8
Cc1ccc(NC(=O)C2CCN(C(=O)c3cccs3)CC2)c(C)c1	-10.4	1.4%	-2.4%	-1.3%	17.1
COc1ccc(C)cc1NS(=O)(=O)c1ccc(-c2cnc(C3CC3)o2)cc1	nt	17.8µM*	1.6%	34.4%	10.7
O=C(c1ccccc1F)N1N=C(C(F)(F)F)CC1(O)c1ccccc1 (stereo unspecified)	-3.6	nt	nt	nt	0.4
Cc1ccc(Nc2nc(C)cc(C)c2C#N)c(C)c1	1.0	nt	nt	nt	15.3
O=C(Cc1cccc([N+](=O)[O-])c1)Nc1ccc(C(=O)N2CCOCC2)cc1	6.6	nt	-1.7%	nt	10.4
